Only some compounds are listed: those with a hit (about 2.7% of all), similar ones and a draw of the others.
PfG6PD inh = PfG6PD enzyme inhibitors, primary screen, biochemical, fluorescence intensity, uHTS; 0.78% of 350,000 active; inhibition, % at 20 µM; PfGluPho enzyme, NADPH resazurin-diaphorase fluorescence;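 active = inhibition reaching at least a set limit at 20 µM in the primary screen, cut at about 59% in these data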
FAS TE block = FAS thioesterase domain inhibitors, primary screen, biochemical, fluorescence intensity, uHTS. 0.67% of 360,000 active. recombinant FAS-TE, OMFH fluorogenic substrate, fluorescence endpoint. inhibition, % at 15 µM. Fatty acid synthase (Homo sapiens), P49327;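 active = compounds whose normalised, plate-corrected inhibition of enzyme fluorescence in the single-dose primary screen is 50% or more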
Neddyl block = inhibitors of cullin neddylation, primary screen, biochemical, TR-FRET, uHTS, NAE and Ubc12; NEDD8-conjugating enzyme Ubc12 (Homo sapiens) + NEDD8-activating enzyme E1 regulatory …; calls only at 25 µM; AID 651699, 2012; 0.58% of 360,000 active; in the data active = inhibition above about 36%
KLK7 zymogen act = proKLK7 zymogen activators, primary screen, biochemical, fluorescence intensity | Kallikrein-7 (Homo sapiens), P49862 | purified proKLK7, EDANS-DABCYL substrate fluorescence; 100% is mature enzyme control, 0% vehicle | activation, % at 7 µM | 0.9% of 370,000 active | AID 652039, 2013;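 active = activation above the mean of all tested compounds plus 3 SD, computed per campaign excluding outliers beyond control limits, cut at about 13% in these data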
FAS-TE inh conf = FAS thioesterase domain inhibitors, confirmation, biochemical, fluorescence intensity, single concentration; recombinant FAS-TE, OMFH fluorogenic substrate; AID 624325, 2012; inhibition, % at 15 µM; shares compounds with FAS TE block; 45% of 2,300 active;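 active = compounds inhibiting the enzyme by at least 50% at 15 µM in any one of the replicates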
Each line names hits and unclear results; the compound was inactive in the other large screens (follow-up assays come after a bar, where shown).

COc1cc(/C=C/c2nc3ccccc3c(=O)n2-c2cccc(O)c2)ccc1O	none
CSc1nc(N)c(N=Nc2ccc([As](=O)(O)O)cc2)c(=O)[nH]1	FAS TE block 53.7 | FAS-TE inh conf 59.2
O=c1[nH]c2ccccc2n1C1CCN(C(c2ccccc2OC(F)(F)F)c2nnnn2-c2ccc3c(c2)OCCO3)CC1 (configuration not stated)	FAS TE block 82.6 (no result: PfG6PD inh) | FAS-TE inh conf inactive
Cc1nc2ccccc2c(=O)n1-c1ccc(Br)cn1	none
Cc1ccc(N2C(=O)NC(=O)/C(=C/c3cnn(-c4ccc(C)cc4)c3)C2=O)cc1	none
Cc1cccc(CCNCc2cc3cccc(C)c3[nH]c2=O)c1	none
Cc1cccc(C)c1-n1nnnc1C(c1ccccc1OC(F)(F)F)N1CCC(n2c(=O)[nH]c3ccccc32)CC1 (configuration not stated)	FAS TE block 54.2 (no result: PfG6PD inh) | FAS-TE inh conf inactive
Cc1ccc(OC(=O)N(C)C[C@@H]2OCc3ccccc3-c3c(n(C)c4ccccc34)C(=O)N([C@H](C)CO)C[C@H]2C)cc1	none (no result: PfG6PD inh, FAS TE block, Neddyl block)
Clc1cccc(N2Cc3cc(-c4ccccc4)ccc3-n3nncc3C2)c1	none (no result: PfG6PD inh)
Cc1cc(N2CCNC[C@@H]2C)ccc1N1CCN[C@@H](C)C1	none (no result: PfG6PD inh, FAS TE block, Neddyl block)
O=c1[nH]c2ccccc2n1C1CCN(C(c2cccc3ccccc23)c2nnnn2Cc2ccccc2)CC1 (configuration not stated)	FAS TE block 80.2 (no result: PfG6PD inh) | FAS-TE inh conf inactive
COc1ccc(C(c2nnnn2-c2c(C)cccc2C)N2CCC(n3c(=O)[nH]c4ccccc43)CC2)cc1 (configuration not stated)	FAS TE block 62.5 (no result: PfG6PD inh) | FAS-TE inh conf 35.4
Cc1cccc(C)c1-n1nnnc1C(c1cc2ccccc2o1)N1CCC(n2c(=O)[nH]c3ccccc32)CC1 (configuration not stated)	FAS TE block 81.4 (no result: PfG6PD inh) | FAS-TE inh conf inactive
O=C1NC(=O)C(=Cc2ccccc2[N+](=O)[O-])C(=O)N1	none
O=c1[nH]c2ccccc2n1C1CCN(C(c2cccs2)c2nnnn2-c2ccc3c(c2)OCCO3)CC1 (configuration not stated)	FAS TE block 63.1 (no result: PfG6PD inh) | FAS-TE inh conf inactive
O=C1NCN(c2ccccc2)C12CCN(C(c1cccc3ccccc13)c1nnnn1Cc1ccccc1)CC2 (configuration not stated)	FAS TE block 79.1 (no result: PfG6PD inh) | FAS-TE inh conf inactive
CC(C)(C)n1nnnc1C(c1ccnc2ccccc12)N1CCC2(CC1)C(=O)NCN2c1ccccc1 (configuration not stated)	none (no result: PfG6PD inh)
COc1cccc(C(c2nnnn2Cc2ccccc2)N2CCC(n3c(=O)[nH]c4ccccc43)CC2)c1OC (configuration not stated)	none (no result: PfG6PD inh)
O=C(N/N=C/c1c(O)n(C2CCCCC2)c(=S)[nH]c1=O)c1ccccc1O	FAS TE block 55.4 (not shown: Neddyl block) | FAS-TE inh conf 41.9
COc1cccc(C(c2nnnn2-c2ccc3c(c2)OCCO3)N2CCC(n3c(=O)[nH]c4ccccc43)CC2)c1OC (configuration not stated)	FAS TE block 71.7 (no result: PfG6PD inh) | FAS-TE inh conf inactive
Cc1cc(/C=C2\C(=O)NC(=S)N(C)C2=O)c(C)n1C1CCCCC1	none
O=c1[nH]c2ccccc2n1C1CCN(C(c2cc3ccccc3o2)c2nnnn2Cc2ccccc2)CC1 (configuration not stated)	FAS TE block 61.3 (no result: PfG6PD inh) | FAS-TE inh conf inactive
O=[N+]([O-])c1ccc(NCc2ccc(Cl)cc2)c2ccncc12	FAS TE block 73.0 | FAS-TE inh conf 58.4
CCCCCN1C(=O)c2cc(OC)ccc2[C@@]2(C(=O)OCC)Cc3cc(Cl)ccc3[C@@H]12	FAS TE block 85.3 (no result: PfG6PD inh) | FAS-TE inh conf inactive
CC(C)(C)n1nnnc1C(c1cccc2ccccc12)N1CCC2(CC1)C(=O)NCN2c1ccccc1 (configuration not stated)	FAS TE block 76.8 (no result: PfG6PD inh) | FAS-TE inh conf inactive
c1ccc(Cn2nnnc2C2CN=C(c3ccccc3)c3ccccc3N2)cc1 (configuration not stated)	none (no result: PfG6PD inh, FAS TE block, Neddyl block)

Screens: PubChem BioAssay, several laboratories
